From PubChem BioAssay (NCATS) come the findings set out here.

Assay in all cases: qHTS profiling for inhibitors of Plasmodium falciparum proliferation (AID 504749); note: nearly all actives have a fitted effect of over 60% in size
Holding throughout (details): P. falciparum in erythrocytes, SYBR Green DNA, 72 h; series mostly up to 28.7 µM

One assay has as its system CP256. An outline of the steps:
(§1)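 Each compound contacts P. falciparum-infected red blood cells for 72 h at 37 C; lysis buffer (Tris, EDTA, saponin, Triton X, SYBR Green I) is added and fluorescence measured next morning; values normalized to controls.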

Another assay relates to CP260. An outline of the steps:
as §1

The subject of a further assay is CP262. In a few lines: as §1
The test system of the next assay is CP265. An outline of the steps:
as §1

The next assay deals with CP266. An outline of the steps:
as §1

In a further assay the test system is CP268. In a few lines: as §1
A further assay has as its system CP269. An outline of the steps: as §1
In a further assay the test system is CP286. An outline of the steps:
as §1

A further assay has as its system CP291. In a few lines:
as §1

The next assay relates to CP297. An outline of the steps: as §1
The test system of the next assay is CP305. An outline of the steps:
as §1

Another assay has as its system CP315. An outline of the steps: as §1
In another assay the test system is CP325. An outline of the steps: as §1
In the next assay the test system is CP329. An outline of the steps:
as §1

In the next assay the test system is CP335. An outline of the steps:
as §1

A further assay concerns DFO2036. An outline of the steps:
as §1

In another assay the test system is DIV14. In a few lines: as §1
For a further assay, the system named is DIV17. In a few lines: as §1
In a further assay the test system is DIV30. An outline of the steps: as §1
The test system of the next assay is Dd2. An outline of the steps: as §1

Inconclusive results are not listed. The source made the active and inactive calls. Calls come from the whole dose curve; as a rule, active = well fitted inhibition curve with a large enough effect; inconclusive = small, poorly fitted or top-dose-only effect; inactive = flat fitted curve, though single readings scatter.
Potency is the fitted concentration of half-maximal effect.

Take `NC(=O)c1ncn([C@@H]2O[C@H](CO)[C@@H](O)[C@H]2O)c1O`: the Potency result in the assay on CP256, with CP260, in the assay on CP262, with CP265, with CP266 and with CP268 was “inactive” throughout. The Potency entry in the assay with CP269, in the assay on CP286, in the assay with CP291, in the assay with CP297, with CP305 and in the assay on CP315 was “inactive” throughout. Also, the Potency result in the assay on CP325, in the assay on CP329, in the assay on CP335, with DFO2036, in the assay with DIV14 and in the assay with DIV17 was “inactive” throughout. In addition, the Potency entry with DIV30 and in the assay on Dd2 was “inactive” throughout.

Take `C[N+](C)(C)CCOC(=O)CCC(=O)OCC[N+](C)(C)C`: the Potency entry with CP256, with CP260, with CP262, in the assay on CP265, in the assay on CP266 and in the assay with CP268 was “inactive” in each case. For the same compound, the Potency entry in the assay on CP269, with CP286, in the assay on CP291, in the assay on CP297, with CP305 and in the assay with CP315 was “inactive” each time. In addition, the Potency result in the assay on CP325, in the assay on CP329, in the assay with CP335, with DFO2036, with DIV14 and in the assay on DIV17 was “inactive” in each case. The Potency entry in the assay on DIV30 and in the assay on Dd2 was “inactive” throughout.

Take `NC(=O)N1c2ccccc2C=Cc2ccccc21`: the Potency result in the assay with CP256, with CP260, in the assay with CP262, in the assay with CP265, in the assay with CP266 and in the assay on CP268 was “inactive” throughout. The Potency result in the assay with CP269, in the assay with CP286, with CP291, in the assay with CP297, with CP305 and in the assay on CP315 was “inactive” throughout. The Potency entry in the assay on CP325, in the assay with CP329, in the assay on CP335, with DFO2036, in the assay on DIV14 and in the assay with DIV17 was “inactive” in each case. In addition, the Potency result in the assay with DIV30 and in the assay with Dd2 was “inactive” each time.

`NC/C=C/C(=O)O`: the Potency entry with CP256, in the assay with CP260, in the assay on CP262, with CP265, with CP266 and in the assay on CP268 was “inactive” throughout. In addition, the Potency entry in the assay on CP269, with CP286, in the assay with CP291, in the assay on CP297, in the assay on CP305 and with CP315 was “inactive” in each case. Besides, the Potency result with CP325, with CP329, with CP335, in the assay with DFO2036, in the assay on DIV14 and in the assay on DIV17 was “inactive” throughout. Besides, the Potency result in the assay with DIV30 and in the assay on Dd2 was “inactive” in each case.

In the case of `CSc1ccc(C(=O)c2[nH]c(=O)[nH]c2C)cc1`, the Potency entry with CP256, in the assay on CP260, in the assay with CP262, in the assay on CP265, in the assay with CP266 and with CP268 was “inactive” each time. Further, the Potency result with CP269, in the assay with CP286, in the assay with CP291, in the assay on CP297, with CP305 and in the assay with CP315 was “inactive” throughout. The Potency result in the assay with CP325, in the assay with CP329, in the assay on CP335, in the assay with DFO2036, in the assay on DIV14 and in the assay on DIV17 was “inactive” each time. Moreover, the Potency result with DIV30 and in the assay with Dd2 was “inactive” each time.

In the case of `CCCCCN(CCCCC)C(=O)C(CCC(=O)O)NC(=O)c1ccc(Cl)c(Cl)c1` (stereo not given), the Potency result in the assay on CP256, with CP260, in the assay on CP262, in the assay with CP265, with CP266 and in the assay on CP268 was “inactive” in each case. Further, the Potency result in the assay on CP269, with CP286, in the assay on CP291, with CP297, with CP305 and with CP315 was “inactive” each time. The Potency entry in the assay with CP325, in the assay on CP329, in the assay with CP335, with DFO2036, in the assay with DIV14 and with DIV17 was “inactive” in each case. In addition, the Potency entry with DIV30 and with Dd2 was “inactive” in each case.

Turning to `CCCCNC(=O)NS(=O)(=O)c1ccc(C)cc1`, the Potency result in the assay with CP256, with CP260, in the assay on CP262, in the assay with CP265, in the assay on CP266 and in the assay with CP268 was “inactive” in each case. The Potency entry in the assay with CP269, with CP286, in the assay with CP291, in the assay on CP297, in the assay on CP305 and in the assay on CP315 was “inactive” each time. The Potency result with CP325, with CP329, in the assay with CP335, in the assay on DFO2036, in the assay on DIV14 and in the assay on DIV17 was “inactive” throughout. Moreover, the Potency result with DIV30 and in the assay on Dd2 was “inactive” in each case.

For the compound `CC(C)(Oc1ccc(CCNC(=O)c2ccc(Cl)cc2)cc1)C(=O)O`, the Potency result in the assay on CP256, with CP260, in the assay with CP262, in the assay on CP265, in the assay with CP266 and with CP268 was “inactive” each time. For the same compound, the Potency result with CP269, in the assay with CP286, in the assay with CP291, in the assay on CP297, in the assay with CP305 and with CP315 was “inactive” throughout. The Potency entry in the assay on CP325, in the assay with CP329, in the assay on CP335, in the assay on DFO2036, in the assay with DIV14 and with DIV17 was “inactive” each time. In addition, the Potency entry in the assay with DIV30 and in the assay with Dd2 was “inactive” each time.

`CC(=O)OCC1=C(C(=O)O)N2C(=O)[C@@H](NC(=O)Cc3cccs3)[C@H]2SC1`: the Potency result in the assay on CP256, in the assay with CP260, with CP262, with CP265, with CP266 and in the assay on CP268 was “inactive” throughout. The Potency entry in the assay on CP269, with CP286, in the assay on CP291, in the assay with CP297, in the assay with CP305 and in the assay with CP315 was “inactive” each time. Moreover, the Potency entry in the assay on CP325, in the assay on CP329, in the assay with CP335, in the assay with DFO2036, with DIV14 and with DIV17 was “inactive” in each case. Further, the Potency result in the assay on DIV30 and with Dd2 was “inactive” throughout.

With `COCC(=O)O[C@]1(CCN(C)CCCc2nc3ccccc3[nH]2)CCc2cc(F)ccc2[C@@H]1C(C)C`, the Potency in the assay on CP256 was 4.47 µM (active); in the assay on CP260, 1.58 µM (active); with CP262, 6.75 µM (active); with CP265 it was 4.47 µM (active); with CP266, 6.75 µM (active); in the assay with CP268, 5.36 µM (active). The Potency in the assay on CP269 is 2.69 µM (active); in the assay with CP286 it was 1.58 µM (active); with CP291, 4.78 µM (active); with CP297, 0.849 µM (active); in the assay on CP305, 6.01 µM (active); in the assay on CP315, 6.75 µM (active). The Potency with CP325 is 6.75 µM (active); in the assay with CP329, 4.78 µM (active); in the assay on CP335, 1.9 µM (active); with DFO2036, 1.26 µM (active); in the assay on DIV14 it was 0.953 µM (active); with DIV17 it was 0.601 µM (active). The Potency in the assay on DIV30 was 3.38 µM (active); with Dd2 it was 0.224 µM (active).

With `CCN(Cc1ccncc1)C(=O)C(CO)c1ccccc1` (stereo not given), the Potency result with CP256, in the assay on CP260, with CP262, in the assay with CP265, in the assay on CP266 and in the assay with CP268 was “inactive” throughout. The Potency entry in the assay with CP269, in the assay with CP286, with CP291, in the assay with CP297, in the assay on CP305 and in the assay on CP315 was “inactive” each time. The Potency result in the assay on CP325, with CP329, in the assay on CP335, in the assay with DFO2036, in the assay on DIV14 and in the assay on DIV17 was “inactive” throughout. For the same compound, the Potency entry with DIV30 and with Dd2 was “inactive” each time.

Take `CN(C)C(=O)Oc1cccc([N+](C)(C)C)c1`: the Potency result with CP256, in the assay with CP260, in the assay with CP262, in the assay on CP265, in the assay with CP266 and in the assay on CP268 was “inactive” in each case. Besides, the Potency result with CP269, in the assay with CP286, in the assay with CP291, with CP297, in the assay on CP305 and with CP315 was “inactive” in each case. Further, the Potency entry with CP325, in the assay with CP329, in the assay with CP335, with DFO2036, in the assay with DIV14 and in the assay on DIV17 was “inactive” throughout. Further, the Potency result with DIV30 and in the assay on Dd2 was “inactive” in each case.

Regarding `COc1ccc([C@@H]2Sc3ccccc3N(CCN(C)C)C(=O)[C@@H]2OC(C)=O)cc1`, the Potency result in the assay on CP256, in the assay with CP260, in the assay with CP262, in the assay with CP265, in the assay on CP266 and in the assay on CP268 was “inactive” in each case. The Potency result in the assay with CP269, in the assay with CP286, in the assay on CP291, in the assay on CP297, in the assay with CP305 and in the assay on CP315 was “inactive” in each case. Further, the Potency entry in the assay on CP325, with CP329, with CP335, in the assay on DFO2036, in the assay with DIV14 and with DIV17 was “inactive” throughout. For the same compound, the Potency result in the assay on DIV30 and in the assay on Dd2 was “inactive” each time.
